Among the data in PubChem BioAssay AID862 (The Scripps Research Institute Molecular Screening Center, 2007) are inhibition values, retold here.

The structures appear in SMILES notation. Out of some 190,000 compounds screened, about 1,700 (0.89%) were called active. Shown is part of a subset that was picked to be rich in actives. A number with no mark means an inactive call.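 Rule for the calls: active = inhibition above the mean inhibition across all screened compounds plus 3 SD (cut at about 44% in these data); inactive = the rest.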

The assay can be described thus: IL-6 driven STAT3 reporter inhibitors, primary screen, U3A cells, luciferase, luminescence, MLSCN library (AID 862).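 Note: 0% = DMSO only wells and 100% = 100 µM nifuroxazide control wells.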 Particulars: IL-6 STAT3-luciferase reporter, at 5.5 µM, active compounds read high, host cell line lacks STAT1.
With `Cc1ccc(N2C(=O)SC(N(CC(=O)O)c3ccc(C)cc3)C2=O)cc1` (stereo not given), the inhibition was 0.7%.

As to `Cc1cc(C(=O)NNC(=O)c2cccc(S(=O)(=O)N3CCOCC3)c2)c2ccccc2n1`, the inhibition is 10%.

Consider `CCCCSc1nnc(-c2ccc(C)cc2)o1`, for which the inhibition is 28.9%.

Turning to `COc1ccc(-n2ncc3c(N4CCc5ccccc54)ncnc32)cc1`, the inhibition is 2.3%.

On to `Cc1ccc(-c2cn3cc([N+](=O)[O-])ccc3n2)cc1`, for which the inhibition is 86.6% (active).

Turning to `CCOc1ccc(Br)cc1CSC(=N)N`, the inhibition is 34.7%.

On to `CCC(=O)/C=C1\Sc2ccccc2N1CC`, for which the inhibition was 20.7%.

Turning to `O=c1c2c(nc3n1CCCCC3)sc1c(O)cccc12`, the inhibition is 64.8% (active).

Take `CCCn1nc(C(=O)Nc2ccc3nc(C)sc3c2)c2ccccc2c1=O`: the inhibition was 0.8%.

In the case of `CC(C)CNC(=O)C(=O)NCc1ccccc1`, the inhibition is -0.6%.

Consider `CSCCNCc1cn(-c2ccc(F)cc2F)nc1-c1ccccc1C`, for which the inhibition was 0.4%.

With `COc1ccc(-c2nc(-c3ccccc3)no2)c(OC)c1`, the inhibition was 102% (active).

Regarding `CC(=O)Nc1ccc(NC(=O)COc2ccc(S(=O)(=O)NC(C)c3ccccc3)cc2)cc1` (stereo not given), the inhibition was 16.1%.

As to `CCCN(CC(=O)Nc1ccc(C(N)=O)cc1)CC(=O)Nc1ccccc1C`, the inhibition is 3.9%.

For the compound `O=C(Nc1nc2ccc([N+](=O)[O-])cc2s1)c1ccc(S(=O)(=O)N2CCCc3ccccc32)cc1`, the inhibition was 21.1%.

As for `Cc1ccc2[nH]c(=O)c(CN3CCCCC3)c(-c3ccccc3)c2c1`, the inhibition was 8.1%.

With `c1ccc2c(CSCc3nc4ccccc4[nH]3)cccc2c1`, the inhibition is 4.1%.

Regarding `Cc1ccsc1C(=O)OCC(=O)c1cc(C)n(CC2CCCO2)c1C` (stereo not given), the inhibition was 95.8% (active).

Take `Cc1cc(-c2nnc(CCC(=O)NC(c3ccccc3)c3ccccc3)o2)no1`: the inhibition was 9.8%.

Turning to `Cc1ccccc1CN(c1ccc(C(=O)NCC2CCCO2)cc1)S(C)(=O)=O` (stereo not given), the inhibition was 1%.

In the case of `Cc1ccsc1C(=O)OCC(=O)c1cc2ccccc2o1`, the inhibition was 13.5%.

`CCCNC(=O)c1c(N)n(-c2ccc(S(N)(=O)=O)cc2)c2nc3ccccc3nc12`: the inhibition is 21.5%.

As for `O=C(Oc1ccccc1)c1ccc2nccnc2c1`, the inhibition was 2.6%.

As for `OCCCC1CCCCN1Cc1nc(Cc2ccccc2Cl)no1` (stereo not given), the inhibition was 4.3%.

Take `COc1cc(NC(=O)CN(C)S(=O)(=O)c2ccc3nc(C)sc3c2)cc(OC)c1`: the inhibition is 0.9%.
